Screens (PubChem BioAssay)
VDR inh – blocks the human vitamin D receptor | P11473 | VDR-SRC2-3 peptide fluorescence polarization, 2 h | Potency, µM, without a hit: max response, negative = inhibition, actives largely listed as inhibitors | 400,000 compounds, 0.93% hits | AID 504847
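Inhibition of the VDR/SRC2-3 peptide interaction is quantified by fluorescence polarization. Compounds (23 nl, pintool) incubate with the reagents for 2 hours at ambient room temperature.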
PLK1 PBD inh – inhibitors of human PLK1 polo-box domain binding | Plk1 PBD binding of FITC phosphopeptide, fluorescence polarization | P53350 | AID 720504 | 360,000 compounds, 2.8% hits | Potency, µM, for inactives: max response, negative = inhibition, hits mostly inhibitors; note: series mostly up to about 57 µM; nearly all actives have a fitted effect of over 65% in size
Target sequence (P53350 whole entry, looked up, the tested form may be a part): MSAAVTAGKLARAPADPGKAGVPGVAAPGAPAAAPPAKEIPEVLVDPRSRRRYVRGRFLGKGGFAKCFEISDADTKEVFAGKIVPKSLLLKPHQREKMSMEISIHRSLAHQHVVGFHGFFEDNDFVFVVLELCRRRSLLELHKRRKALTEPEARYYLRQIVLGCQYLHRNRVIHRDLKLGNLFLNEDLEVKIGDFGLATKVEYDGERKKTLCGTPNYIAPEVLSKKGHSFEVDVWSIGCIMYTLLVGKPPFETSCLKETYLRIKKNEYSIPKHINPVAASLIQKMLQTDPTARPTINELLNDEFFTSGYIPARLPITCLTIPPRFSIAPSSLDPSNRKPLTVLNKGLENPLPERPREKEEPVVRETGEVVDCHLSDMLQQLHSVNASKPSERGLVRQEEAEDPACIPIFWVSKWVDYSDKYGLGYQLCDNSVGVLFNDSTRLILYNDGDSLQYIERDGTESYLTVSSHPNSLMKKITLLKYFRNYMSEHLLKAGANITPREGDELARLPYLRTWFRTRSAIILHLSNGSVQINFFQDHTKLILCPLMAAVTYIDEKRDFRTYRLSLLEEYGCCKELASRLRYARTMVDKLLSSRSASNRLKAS
GCN5L2 inh – GCN5L2 (KAT2A) acetyltransferase inhibition | Q92830 | GCN5L2 HAT assay, ThioGlo1 CoA-SH fluorescence | Potency, µM (doses to about 58.9 µM), for the others: top-dose activity change, negative = inhibition, most hits filed as inhibitors | 390,000 compounds, 0.21% hits | AID 504327
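qHTS, 1536-well. 20nM enzyme, pH 7.5 HEPES/EDTA/Tween-20 buffer; 15 min compound preinc., RT. Start: 75uM H3(1-25), 70uM AcCoA, 50uM ThioGlo1. Read Ex340/Em540 at t=0 (autofluorescence flag) and t=20 min.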
12-LOX inh – blocks human arachidonate 12S-lipoxygenase. Potency, µM (titrated, usually from 108 µM), inactives show at the top dose activity change, negative = inhibition, hits mostly inhibitors. purified 12hLO, xylenol orange hydroperoxide absorbance. 580,000 compounds, 1.1% hits. P18054
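Purified human 12hLO (150 nM final) in 25 mM Hepes, 0.01% Triton X-100, pH 7.0 was preincubated 15 min at room temperature with compound. Then 40 uM arachidonic acid was added, 30 min. Hydroperoxide was read by Fe-XO absorbance ratio 573/405 nm.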
An asterisk follows results filed as active; ? = inconclusive; . = no result given; [ ] = dose if it differs, or a comment. Rows were chosen to be rich in hits. Some 3% of all compounds tested hit in one or more screens of this group. Calls come from the whole dose curve; as a rule, active = well fitted curve in the direction sought with a large enough effect; inconclusive = small, poorly fitted or top-dose-only effect, or another doubt; inactive = no such curve, though single readings can be large; an effect the other way counts as inactive or inconclusive. % is set by controls: 0 for no effect and ±100 for the full control effect; potency is the fitted concentration of half-maximal effect.

SMILES | VDR inh | PLK1 PBD inh | GCN5L2 inh | 12-LOX inh
CC1=C(C(=O)Nc2ccccc2)C(c2ccc(C(C)(C)C)cc2)NC(=S)N1 (stereo not drawn) | . | . | . | 40µM*
O=C(Nc1cc(Sc2ccccn2)cc([N+](=O)[O-])c1)c1ccc([N+](=O)[O-])cc1 | ? | 1.1µM* | -7% | 0%
CCn1c(SCC(=O)Nc2ccnn2C2CCCC2)nnc1C1CC1 | . | . | . | 3%
C#CCOCCOCCOCCNc1nc(N2CCN(C(=O)[C@H](CCCCN)n3cc(CC(C)O)nn3)CC2)nc(N2CCN(C(=O)[C@H](CCCCN)n3cc(CC(C)O)nn3)CC2)n1 (stereo partly drawn) | -4% | -2% | -3% | 13µM*
CN1C(=O)c2ccccc2NC1c1cc2ccccc2[nH]c1=O (stereo not drawn) | . | . | . | 7.1µM*
COc1cccc(CN2CCOC3(CCN(Cc4cccc(Cl)c4)CC3)C2=O)c1 | . | . | . | 0%[176 µM]
CC(OC(=O)c1ccc2c(=O)n3c(nc2c1)CCC3)C(N)=O (stereo not drawn) | -6% | 21µM* | 0% | 26%
CCOC(=O)N1CCN(C(=O)CSc2ccccc2)CC1 | -9% | 15µM* | -4% | -28%
O=C(NCc1cccc(Cl)c1)c1ccc2nc(N3CCOCC3)sc2c1 | -24% | 27µM* | -1% | 1%
COc1ccc(N2CCN(C(=O)c3ccc(F)cc3)CC2)c([N+](=O)[O-])c1 | 2% | -10% | -2% | 0%
Cc1ccc[n+](-c2nc([O-])sc2C=O)c1 | 6% | 13µM* | -14% | -12%
O=C(NCC1(COc2ccc(C(F)(F)F)cn2)C[C@@H](O)[C@@H](O)C1)C1CC1 (stereo partly drawn) | . | . | . | 102%[176 µM]
O=C(Nc1sc2c(c1C(=O)Nc1cccc(Cl)c1)CCCC2)c1cccs1 | 25µM* | . | ? | 45µM*
COc1ccc(S(=O)(=O)N(CC(=O)NC2CC3CCC2C3)c2ccccc2OC)cc1 (stereo not drawn) | ? | 27µM* | -4% | -20%
CC(=O)N1CCN(C(=O)c2cccc3c(=O)c(C)c(-c4ccccc4)oc23)CC1 | . | . | . | 4%
COC(=O)c1sc(NC(=O)c2cccc([N+](=O)[O-])c2)c(C(N)=O)c1C | -26% | 27µM* | 1% | ?
CC(C)c1nnc(NC(=O)c2cccc(NC(=O)C(F)(F)F)c2)s1 | 1% | 21µM* | -1% | ?
CN(C)/C=C/C(=O)c1ccn(S(=O)(=O)c2ccccc2)c1 | -13% | 2% | -22% | 50µM*
O=C(O)Cn1ccc2cc(OCCc3cccc(-c4cccc(F)c4)c3)cnc21 | . | . | . | 50µM*
COc1ccc(Cl)cc1Nc1nc(-c2sc(NC(=O)c3ccco3)nc2C)cs1 | -4% | -23% | -6% | ?
COC(=O)c1ccc(OC(=O)/C=C/c2ccco2)cc1 | -9% | -13% | -8% | -12%
O=C1CSc2sc(=S)sc2SC1 | . | . | . | 5µM*
O=C(COC(=O)C1CCCCC1)Nc1ccccc1OC(F)F | ? | 3µM* | -4% | -7%
O=c1cc(-c2ccccc2)sc2nnc(-c3ccc(Cl)cc3)n12 | . | . | . | 32%
COc1ccc(C(=S)N2CCN(C)CC2)cc1 | -1% | 27µM* | -16% | ?
SMILES | VDR inh | PLK1 PBD inh | GCN5L2 inh | 12-LOX inh
CC(C)(C)c1nc(C(=O)NCCc2ccc(Cl)cc2)n2ccncc12 | . | . | . | 1%[6.33 µM]
Fc1ccc(-c2cnc(COc3ccc(-c4nnco4)cc3)o2)cc1 | . | . | . | -23%
Cc1ccccc1-c1ccc2ncnc(N3CCN(C)CC3)c2c1 | -8% | . | -12% | -7%
COc1cccc2oc(-c3ccco3)cc(=O)c12 | ? | 21µM* | -3% | ?
O=C(CCC1CCCN(C(=O)CC2=CCCCC2)C1)N1CCN(c2ccccn2)CC1 (stereo not drawn) | 79µM* | 8.4µM* | 1% | -11%
O=C(NCC(c1cccs1)N1CCCCC1)c1cc(=O)c2cc(Br)ccc2o1 (stereo not drawn) | . | . | . | -16%
Cc1cccc(C(=O)Nc2ccccc2SCc2ccsc2)c1 | . | . | . | -10%
C=C(CN(C)C)C(=O)c1ccc(C)cc1C | 18µM* | 2.7µM* | . | ?
Cc1cccc(N2C(=O)/C(=C\c3ccc(OC(F)F)cc3)c3ccccc3C2=O)c1 | 35µM* | 2.4µM* | -27% | -21%
CN1CCN(c2ncc3nc(-c4cc(F)cc(F)c4)c(=O)n(Cc4cccs4)c3n2)CC1 | 1% | . | -5% | 18µM*
COc1ccc(NC(=O)C(c2ccc(OC)cc2)n2c(=O)c(-c3ccco3)nc3ccccc32)cc1 (stereo not drawn) | . | -5% | . | ?
COc1ccccc1-c1nccc(Nc2ccc(F)cc2)n1 | 50µM* | . | -18% | ?
CC(=O)N1CCN(C(=O)c2ccc3c(ccn3Cc3ccccc3)c2)CC1 | . | . | . | 0%
COc1ccc(NC(=O)CSc2nc3ccccc3c(=O)n2CCCN2CCCCC2)c(OC)c1 | -6% | 24µM* | -10% | -18%
O=C(On1c(-c2ccccc2)nc2ccccc2c1=O)c1ccco1 | -24% | 17µM* | . | ?
CCOc1cc(/C=C2/NC(=O)NC2=O)cc(Cl)c1OCc1ccc(F)cc1 | . | . | . | -3%
COc1ccccc1CNC(=O)COC(=O)c1cccnc1Nc1cccc(C(F)(F)F)c1 | . | . | . | -29%
CSCC[C@H](NC(=O)N1CCn2c1nc1ccccc12)C(=O)NCc1ccco1 | -16% | 27µM* | -14% | 15%
COc1ccc(C2C(C(N)=O)=C(C)Nc3nc(-c4ccccc4Cl)nn32)cc1 (stereo not drawn) | -4% | . | 1% | -25%
CN(CC(=O)N1CCCC1)c1nc(-c2ccccc2)nc2ccccc12 | . | . | . | 13%
O=C(CC(c1ccc(Cl)cc1)S(=O)(=O)c1ccccc1)c1ccc(F)cc1 (stereo not drawn) | . | . | . | 2%
O=C(CCc1ncc(-c2ccccc2F)o1)N1CCN(S(=O)(=O)c2ccccc2Cl)CC1 | . | . | . | -4%
CC1C(=O)N(Cc2ncc(-c3ccccc3)o2)C(=O)N1c1ccc(F)cc1 (stereo not drawn) | . | . | . | 0%
FC(F)(F)c1ccc2c(c1)nc1n2[C@@H](CNCc2ccccc2)COC1 | . | . | . | 57%[176 µM]
COc1cc(/C=C2/SC(=S)NC2=O)ccc1OS(=O)(=O)c1ccc(C)cc1 | 50µM* | 9.5µM* | ? | .
SMILES | VDR inh | PLK1 PBD inh | GCN5L2 inh | 12-LOX inh
S=C(NCCC(c1ccccc1)c1ccccc1)Nc1ccccc1Cl | 22% | -11% | -3% | ?
COc1cc(NC(=S)NCc2cccnc2)cc(OC)c1OC | -7% | 1% | -6% | -1%
CC1CC(CC(=O)NNc2nc(-c3ccccc3)cs2)C(=O)O1 (stereo not drawn) | 0% | 0% | -10% | -4%
CCOC(=O)C(C)(C)Sc1ncnc2nc[nH]c12 | 6% | -6% | -3% | 16%
CN(Cc1ccsc1)C(=O)CCc1ccsc1 | . | . | . | 0%
O=C(Nc1ccc(Cl)c(C(F)(F)F)c1)c1c(F)cccc1F | . | . | . | -27%
CO/N=C(/C(=O)N[C@@H]1C(=O)N2C(C(=O)O)=C(CSc3cnns3)CS[C@H]12)c1csc(N)n1 | 35µM* | . | -8% | .
CCc1nncn1C1CCN(S(=O)(=O)c2cccc(OC)c2)CC1 | . | . | . | 79µM*
c1ccc(SCCN2CCN(c3ccccc3)CC2)cc1 | 8% | -18% | -9% | 13µM*
O=C(NCc1ccccc1)C(c1ccncc1)n1c(=O)c(-c2ccco2)nc2ccccc21 (stereo not drawn) | . | -14% | . | -5%
COCCn1c(SCc2cc(=O)n3ccsc3n2)nnc1-c1ccncc1 | 6% | 24µM* | -1% | 1%
O=C(NCc1ccc(F)cc1F)c1ccc(N2CC3CC(C2)[C@H]2CCCC(=O)N2C3)nc1 (stereo partly drawn) | . | . | . | 37%
